From PubChem
A selection: hits, their analogues and other compounds. The true share with any hit is near 14%.
LmPK inhibitor – inhibitors of Leishmania mexicana pyruvate kinase. Potency, µM (top dose mostly 57.5 µM), for inactives: at the highest dose activity change, negative = inhibition, most hits filed as inhibitors. 0.37% of 290,000 active. Q27686. purified LmPK, Kinase-Glo ATP luminescence, 1 h; further: potency means the concentration at half of the fitted maximal effect; on the % scale 0 is the no-effect control and ±100 the full control effect
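Purified LmPK (0.1 nM) converted ADP (0.1 mM) to ATP with PEP (0.5 mM) in imidazole buffer pH 7.2 with KCl and MgCl2, 1 h at room temperature. ATP was read by Kinase-Glo luminescence; data normalized to uninhibited and no-enzyme controls.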
NS1 inh – influenza NS1 inhibition. Potency, µM (doses to about 46.1 µM), for the others: top-dose activity, positive = more growth. 0.4% of 270,000 active. AID 2326; calls by dose curve; further: potency means the concentration at half of the fitted maximal effect; actives are rising curves; nearly all actives have a fitted effect of over 50% in size
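Compounds were scored for reversing the slow growth caused by influenza A NS1 in S. cerevisiae, measured by optical density at 600 nm. Assay medium contained 2% galactose at pH 6.0; NS1-free yeast of the same strain were the positive control.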
Shiga toxin inh – blocks Shiga toxin action in Vero cells. Vero cells, Shiga toxin protein synthesis inhibition reporter. 9.2% of 290,000 active. inhibition, % at 38.7 µM; in the data active means inhibition mostly above about 28%, no sharp cut-off; inactive means mostly below about 43%; further: 0% is about no effect
Cycloheximide cs – affects cycloheximide protein synthesis inhibition readout, counter-screen. cell reporter, cycloheximide protein synthesis inhibition counterscreen. max response, %. 12% of 300,000 active; in the data active means max response mostly above about 13%, no sharp cut-off; inactive means mostly below about 14%; further: read at 38.3 µM for the half of the compounds with a filed dose; 0% is about no effect
Giardia FBPA inh – inhibitors of Giardia lamblia fructose-1,6-bisphosphate aldolase; A8B2U2; purified Giardia FBPA; Potency, µM (doses to about 59.6 µM), without a hit: at the highest dose activity, negative = inhibition, hits mostly inhibitors; 0.71% of 290,000 active; AID 2451; further: potency means the concentration at half of the fitted maximal effect; on the % scale 0 is the no-effect control and ±100 the full control effect; nearly all actives have a fitted effect of over 55% in size
Target sequence (A8B2U2 whole entry, looked up): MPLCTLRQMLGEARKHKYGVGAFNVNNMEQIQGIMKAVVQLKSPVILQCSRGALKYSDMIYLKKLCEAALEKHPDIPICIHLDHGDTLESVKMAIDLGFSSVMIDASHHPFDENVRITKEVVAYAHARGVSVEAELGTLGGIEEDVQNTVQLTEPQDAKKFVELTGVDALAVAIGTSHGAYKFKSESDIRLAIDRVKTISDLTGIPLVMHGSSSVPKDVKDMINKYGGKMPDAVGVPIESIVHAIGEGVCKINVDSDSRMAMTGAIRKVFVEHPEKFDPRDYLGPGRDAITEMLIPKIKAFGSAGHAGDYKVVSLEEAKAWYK
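Giardia FBPA (40 nM reagent) was preincubated 10 min at RT with compound (up to 57.5 uM final), then substrate plus GAPDH/TPI/NAD/arsenate coupling system with diaphorase/resazurin was added; resorufin fluorescence (525/598 nm) was read after 20 min.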
The depositor's hits bear a star; ? = inconclusive; nt = no result given; [ ] = remark or other dose. Unless noted, the call rests on the fitted dose curve; in most records, active means well fitted curve in the direction sought with a large enough effect; inconclusive means small, poorly fitted or top-dose-only effect, or another doubt; inactive means no such curve, though single readings can be large; an effect the other way counts as inactive or inconclusive.

SMILES	LmPK inhibitor	NS1 inh	Shiga toxin inh	Cycloheximide cs	Giardia FBPA inh
CC(=O)Nc1ccc(NS(=O)(=O)c2ccccc2)c2ccccc12	-0.9%	8.2%	2.4	-1.5	-1.5%
COc1ccc(NC2=CC(=O)CC(c3ccccc3)C2)c(OC)c1 (centres undefined)	0.6%	14.2%	28.0	37.1*	-5.9%
CCCn1c(=O)n(C)c(=O)c2c(SCC(=O)NCC(c3ccccc3)N(C)C)nc(CC(C)C)nc21 (centres undefined)	-2.9%	-1.7%	-6.5	-1.1	nt
Cc1ccc(-n2ncc3c(=O)n(CC(N)=O)cnc32)cc1	1.4%	12.9%	-0.9	-2.2	8.6%
CC(=O)O[C@H]1Cc2ccccc2N(C(N)=O)c2ccccc21	nt	nt	-14.6	-7.0	1.2%
O=C(O)/C=C/C(=O)Nc1nccs1	-6.0%	2.8%	1.6	5.3	-2.8%
COc1cc2c(cc1OC)CN(C1CCCN(Cc3cc(Cl)ccc3O)C1)CC2 (centres undefined)	0.6%	-9.1%	-13.2	-1.6	-13.1%
COc1ccc(-c2nn(-c3ccccc3)cc2CO)cc1OC	-1.1%	-8.2%	-11.1	1.6	7.6%
CCc1cc(=O)oc2cc(OCC(=O)N3CCC[C@H]3C(=O)O)ccc12	-9.9%	3.6%	-2.9	0.3	-17.2%
COc1cc(C(=O)NNC(=O)C2CC2)cc(OC)c1OC	0.0%	6.2%	-4.1	-2.6	-13.2%
Cc1nc(-c2cccc(-c3noc(C)n3)c2)no1	0.2%	10.0%	39.5	8.3	0.0%
O=C(O)c1ccc2c3n(nc2c1)-c1ccc(Cl)cc1CO3	?	-5.6%	53.6*	42.1*	-4.8%
C[C@@H](C(=O)NCCc1ccccc1)N1C(=O)N2CCc3c([nH]c4ccccc34)[C@@]2(C)C1=O	-6.9%	-94.7%	20.6*	19.2*	-7.0%
Fc1ccc(NC(=S)Nc2ccccc2Cl)cc1	-3.8%	-0.7%	-7.6	5.1	0.7%
O=C(Nc1cccc2ccccc12)/C(=C/c1ccc([N+](=O)[O-])cc1)NC(=O)c1ccccc1	1.5%	?	-3.1	1.2	-0.3%
CC(=O)[O][Hg][c]1ccccc1	nt	nt	nt	nt	17.7µM*
Clc1ccccc1-c1nccc(NCc2cccs2)n1	nt	nt	nt	nt	-2.0%
O=C(OCc1c(F)cccc1Cl)c1cnc2ccccc2n1	-2.3%	-6.2%	16.5	-2.5	-1.9%
CN(C)CCCn1cnc2cc(Cl)c(Cl)cc21	nt	-3.1%	nt	nt	nt
COC(=O)CCC(=O)OC1(C)C(=O)C2=CN(CCN3CCOCC3)C(c3ccc(OC)cc3)=CC2=C(Br)C1=O (centres undefined)	-2.1%[11.5 µM]	-3.7%	-6.4	-2.6	0.561µM*
CC(=O)N1N=C(c2cccc([N+](=O)[O-])c2)OC1c1ccc(Br)cc1 (centres undefined)	8.7%	-4.3%	-5.4	-3.0	-1.3%
Cc1ccc(C2=Nc3ccccc3N=C(c3ccc([N+](=O)[O-])cc3)C2)c(O)c1	2.9%	20.2%	166.2*	25.7*	1.6%
CCOc1ccc(C(=O)Nc2ccc(Cl)cn2)cc1Cl	0.6%	-3.1%	106.4*	38.4*	-5.8%
CO[C@@H]1COC(=O)C/C=C\[C@@H](C)COC(=O)[C@H](COCc2ccccc2)NC(=O)C/C=C\[C@H]1C	nt	nt	nt	nt	0.5%[12.9 µM]
CN(C)c1ccc(-c2nc(N3CCNCC3)c3ccccc3n2)cc1	nt	nt	nt	nt	-20.7%
SMILES	LmPK inhibitor	NS1 inh	Shiga toxin inh	Cycloheximide cs	Giardia FBPA inh
C[C@H]1CCCC(=O)CCC/C=C/c2c(O)cc(O)cc2C(=O)O1	nt	nt	-11.4	-4.3	4.5%
O=C(/C=C/c1ccc([N+](=O)[O-])cc1)NCc1ccccn1	-5.8%	11.2%	-4.0	-1.3	-1.1%
CCCc1cc(-c2n[nH]c(=S)n2C(C)c2ccccc2)cs1 (centres undefined)	22.4µM*	-1.9%	-25.1	-2.6	-0.2%
O=C(Nc1ccc(Cl)cc1)c1ccco1	-4.3%	-21.3%	55.3	33.5*	0.0%
O=C(Nc1c(C(=O)N2CCOCC2)cnn1-c1ccccc1)c1cccc(F)c1	-0.6%	-4.2%	-4.5	-5.8	nt
CCc1ccc2nc(N3C(=O)C(O)=C(C(=O)c4ccco4)C3c3cccs3)sc2c1 (centres undefined)	4.5%	13.3%	58.8*	28.7*	15.0%
O=C(Nn1cnnc1)c1ccc(F)cc1	5.2%	-2.0%	-14.2	-2.2	1.7%
CN(Cc1c(F)cccc1Cl)C(=O)CNC(=O)c1cccs1	0.2%	5.1%	93.9*	39.1*	nt
O=C(Nc1ccccc1)N1CCCC2(CCN(C(=O)c3ccco3)CC2)C1	nt	nt	nt	nt	5.4%
CCc1nc2ccc(C(=O)Nc3nnc(C)s3)cc2nc1CC	0.6%	5.1%	16.3	12.3*	7.1%
S=C(c1ccc(-c2ccc(Br)cc2)o1)N1CCOCC1	-18.7%	-9.5%	91.8*	50.6*	-6.4%
CCOC(=O)N/N=C/c1cc(C)n(-c2ccccc2)c1C	-1.3%	-15.9%	71.2*	35.0*	-6.8%
CCc1ccc(NC(=O)Nc2ccsc2C(=O)OC)cc1	?	-81.7%	42.1*	36.1*	-13.1%
Cc1ccc(/C=C/C(=O)CCC(=O)O)cc1	-1.2%	0.6%	64.5*	35.4*	10.6%
CCOC(=O)OCC1OC(c2ccc(C(C)=O)cc2)C=CC1Oc1ccc(-c2ccccc2)cc1 (centres undefined)	nt	nt	nt	nt	0.3%[12.9 µM]
Cn1nc(C(=O)Nc2sc3c(c2C#N)CCCC3)ccc1=O	-2.1%[11.5 µM]	nt	67.0	27.3*	-2.7%
Cc1ccc(NC(=O)c2ccc(OCC3CCCO3)cc2)cc1 (centres undefined)	1.3%	-4.5%	103.9*	57.1*	-0.1%
FC(F)(F)c1ccccc1-c1ccc2ncnc(NCc3cccnc3)c2c1	nt	nt	nt	nt	0.5%
CC(C)(C)NC(=S)NNC(=O)c1ccc2ncccc2c1	-1.0%	2.0%	46.6*	21.3*	-1.4%
CCC(=O)Nc1ccc(-c2ccc(N3CCC(C)CC3)nn2)cc1	-5.3%	-15.2%	76.4*	28.7*	-7.7%
Cc1nc(NC(=O)CSc2nnnn2C)sc1C	-1.2%	1.0%	70.7*	39.5*	0.8%
CC(=O)Nc1ccc(NC(=O)C(=O)c2cn(CC(=O)N3CCCC3)c3ccccc23)cc1	7.7%	5.3%	22.8	-0.6	0.0%
CCN1CCN(CC(=O)N2CCCC(C(=O)c3ccc(Oc4ccccc4)cc3)C2)CC1 (centres undefined)	-6.7%	-40.3%	55.6*	24.9*	-2.0%
CCN1C(=O)c2cccc3c(S(=O)(=O)NCc4ccco4)ccc1c23	0.2%	-3.8%	18.4*	23.1*	?
Cc1cccc(CCNC(=O)Cc2ccc(NC3=NC4CS(=O)(=O)CC4S3)cc2)c1 (centres undefined)	-6.7%	2.4%	-3.8	2.0	-21.6%
O=C(c1cccc(Cl)c1)C1CCCN(S(=O)(=O)c2ccccc2)C1 (centres undefined)	-8.9%	-8.0%	-17.9	-2.8	nt
CC(C)CNC(=O)/C=C/c1cccs1	-1.1%	-0.8%	24.0	18.6*	1.4%
COc1ccc(CSc2nnc(C)s2)cc1F	6.2%	nt	72.7*	16.4*	-0.3%
OC1(c2ccccn2)COc2ccccc2O1 (centres undefined)	-1.3%	6.9%	32.4	23.7*	-9.0%
